Screening data as filed in PubChem.
MCF10A rerep: induces DNA re-replication in MCF 10a normal breast cells | MCF 10A DNA re-replication, Hoechst nuclear intensity, 48 h | Potency, µM (doses to about 46.1 µM), usual class: activators | 350,000 tested, 2.9% active | AID 624296; further: nearly all actives have a fitted effect of over 50% in size
RORg inh: ROR gamma (mouse) transcription inhibition. P51450. Drosophila S2 Gal4-RORgamma UAS-luciferase reporter, 20 h. Potency, µM (series often up to 53.6 µM), hits mostly inhibitors. 310,000 tested, 5.4% active; further: nearly all actives have a fitted effect of over 60% in size
Target sequence (P51450 whole entry, looked up, the tested form may be a part): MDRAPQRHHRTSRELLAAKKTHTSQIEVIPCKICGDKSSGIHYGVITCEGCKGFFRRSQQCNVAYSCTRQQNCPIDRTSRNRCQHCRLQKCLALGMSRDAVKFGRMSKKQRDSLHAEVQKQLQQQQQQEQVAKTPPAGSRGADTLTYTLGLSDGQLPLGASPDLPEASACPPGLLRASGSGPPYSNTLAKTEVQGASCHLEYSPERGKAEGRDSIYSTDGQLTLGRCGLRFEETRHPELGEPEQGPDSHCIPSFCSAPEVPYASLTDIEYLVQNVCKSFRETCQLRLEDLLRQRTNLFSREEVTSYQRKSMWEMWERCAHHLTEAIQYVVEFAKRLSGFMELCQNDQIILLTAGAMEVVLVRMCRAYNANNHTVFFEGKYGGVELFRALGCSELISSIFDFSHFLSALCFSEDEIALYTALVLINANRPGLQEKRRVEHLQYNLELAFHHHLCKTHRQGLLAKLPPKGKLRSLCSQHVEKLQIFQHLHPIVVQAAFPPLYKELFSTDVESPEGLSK
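Drosophila Schneider cells stably carrying a metallothionein-driven Gal4 DBD–ROR gamma fusion and a UAS-Photinus luciferase reporter were exposed to compound for 1 hr, then induced with copper sulfate (700 uM final) for 20 hr at ambient temperature before luminescence reading.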
SW480 rereplic: DNA re-replication induction in SW480 cells. AID 624297. SW480 DNA re-replication, Hoechst DNA content imaging, 48 h. Potency, µM (titrated, usually from 46.1 µM), hits mostly activators. 340,000 tested, 1.8% active; further: nearly all actives have a fitted effect of over 55% in size
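Readout is total intensity of Hoechst-stained nuclei, excited at 405 nm and collected at 500-530 nm. Compound treatment lasted 48 hr at 37 C in 5% CO2 before staining.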
Gal4-VP16 FLuc: inhibits Gal4-VP16 luciferase reporter, ROR gamma counter-screen. Potency, µM (highest dose often 53.6 µM), usual class: inhibitors. AID 2546. Drosophila S2 Gal4-VP16 UAS-luciferase, luminescence, 20 h. 310,000 tested, 3.5% active;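 further: Gal4-VP16 expression switched on by copper sulfate through the metallothionein promoter; nearly all actives have a fitted effect of over 50% in size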
IL-1B inflam inh: inflammasome signaling inhibition, IL-1 beta readout. 360,000 tested, 4.7% active. THP-1 LPS/ATP IL-1B secretion, AlphaLISA, 16 h; stronger effect = lower value. activity change, % at 57.5 µM; in the data active means activity change below about -50%; inconclusive means mostly about -30% to -49%
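Secreted IL-1B measured by AlphaLISA bead assay after 16 h compound exposure of THP-1 cells; compounds (final up to 57.5 uM) added 1 h before LPS (250 ng/mL) and ATP (1.25 mM) stimulation; lower signal means less secretion.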
Large screens that a line does not name were inactive; ! = not active in a repeat. This is a sample that favours compounds with a hit; in the whole collection about 11% have one here. Unless noted, the call rests on the fitted dose curve; in most records, active means well fitted curve in the direction sought with a large enough effect; inconclusive means small, poorly fitted or top-dose-only effect, or another doubt; inactive means no such curve, though single readings can be large; an effect the other way counts as inactive or inconclusive.

CC(NC(=O)c1cc2c(=O)n3ccccc3nc2n(CC2CCCO2)c1=N)c1ccccc1 (configuration not stated)	MCF10A rerep 5.8µM, SW480 rereplic 6.51µM
O=C(CCCCCn1c(=S)[nH]c2cc3c(cc2c1=O)OCO3)N1CCN(C(=O)c2ccco2)CC1	none
Cc1ccc(NC(=S)NNC(=O)CCn2cc(C)cn2)cc1	RORg inh 0.282µM, SW480 rereplic 9.2µM, Gal4-VP16 FLuc 1.41µM
CCOC(=O)C1(CCCc2ccccc2)CCN(Cc2cn(CC)nc2C)CC1	MCF10A rerep inconclusive, SW480 rereplic inconclusive, IL-1B inflam inh -76.5
CC(C)(C)C(=O)Cn1ncc(Cl)c(Cl)c1=O	MCF10A rerep 2.1µM, SW480 rereplic inconclusive, IL-1B inflam inh -101
COc1ccc(N2CCN(C(=O)COC(=O)c3ccc(C)o3)CC2)cc1	none (no result: RORg inh, Gal4-VP16 FLuc)
CCc1nc(-n2[nH]c(=O)c3ccccc3c2=O)c2c3c(sc2n1)CCCC3	none (no result: RORg inh, Gal4-VP16 FLuc)
COc1cccc(NC(=O)COC(=O)c2c3c(nc4ccccc24)CCC(C)C3)c1 (configuration not stated)	MCF10A rerep 10.3µM, SW480 rereplic inconclusive
CCCNC(=S)Nc1ccc(Cl)cc1C	MCF10A rerep inconclusive, RORg inh 7.1µM, Gal4-VP16 FLuc inconclusive
CC(=O)Nc1ccccc1C(=O)N1CC2(C)CC1CC(C)(C)C2 (configuration not stated)	none
C=CCN(CC=C)S(=O)(=O)c1ccc(NC(=S)NC(=O)c2ccco2)cc1	Gal4-VP16 FLuc inconclusive
CN1OC[C@@H]2CN(C(=S)NCCc3ccccc3)[C@H](c3ccc(N4CCCCC4)cc3)C[C@@H]21	none (no result: MCF10A rerep, RORg inh, SW480 rereplic, Gal4-VP16 FLuc)
CC1=C(C(=O)N2CCOCC2)CC(CC(=O)NCCCCc2ccccc2)C(=O)N1Cc1ccc(C(C)(C)C)cc1 (configuration not stated)	none (no result: MCF10A rerep, RORg inh, SW480 rereplic, Gal4-VP16 FLuc)
Cc1cccnc1Nc1nc(-c2ccc(F)cc2)cs1	RORg inh inconclusive, Gal4-VP16 FLuc inconclusive, IL-1B inflam inh -52.0
CN1CCN(c2ccc([N+](=O)[O-])cc2C(=O)c2ccc(Br)cc2)CC1	MCF10A rerep inconclusive, SW480 rereplic 3.7µM
COc1cc(/C=C2\SC(c3ccc(C)cc3)=NC2=O)cc(OC)c1O	MCF10A rerep inconclusive, RORg inh inconclusive
COC(=O)/C=C1/SC(=Nc2ccc(C)cc2C)NC1=O	MCF10A rerep inconclusive
C/C=C(\C)C(=O)OC1[C@H](OC(C)=O)C2(CO)C(CC1(C)C)C1=CCC3C4(C)CCC(O[C@@H]5O[C@H](C(=O)O)[C@@H](O[C@@H]6O[C@H](CO)[C@@H](O)[C@H](O)[C@H]6O)[C@H](O)[C@H]5O[C@H]5O[C@H](CO)[C@@H](O)[C@H](O)[C@H]5O)[C@](C)(CO)C4CCC3(C)[C@]1(C)C[C@H]2O (some centres not stated)	MCF10A rerep 6.5µM, IL-1B inflam inh -105 (no result: RORg inh, Gal4-VP16 FLuc)
Cc1cc(C)c(C#N)c(SCC(=O)c2ccccc2)n1	MCF10A rerep inconclusive, SW480 rereplic inconclusive
Cc1ccc(-n2cccc2C(=O)NS(=O)(=O)c2ccc(C)cc2)cc1	none
Cc1ccccc1NC(=O)C(Cl)=C(Cl)Cl	MCF10A rerep 18.4µM, SW480 rereplic inconclusive, IL-1B inflam inh -97.0
C[C@@H]1CN([C@@H](C)CO)C(=O)c2cccc(NC(=O)C3CCCCC3)c2O[C@@H]1CN(C)C(=O)NC1CCCCC1	none (no result: RORg inh, Gal4-VP16 FLuc)
CCC[C@H]1CN(c2ccccc2)C(=O)[C@@H]1CC(=O)NC	none (no result: MCF10A rerep, RORg inh, SW480 rereplic, Gal4-VP16 FLuc)
C(=N\N1CCN(C2c3ccccc3-c3ccccc32)CC1)/c1ccccn1	MCF10A rerep inconclusive, RORg inh 7.1µM, Gal4-VP16 FLuc inconclusive
Fc1cc(Br)ccc1NC(=S)NCCc1ccccc1	RORg inh 7.9µM, Gal4-VP16 FLuc inconclusive
Clc1nc(Cl)c2ncn(-c3ccccc3)c2n1	MCF10A rerep inconclusive, SW480 rereplic inconclusive, IL-1B inflam inh -102.8 (no result: RORg inh, Gal4-VP16 FLuc)
Cc1ccc2cc(C(c3nnnn3C3CCCC3)N(Cc3ccco3)Cc3cccs3)c(=O)[nH]c2c1 (configuration not stated)	none
O=C(N/N=C1/C[C@@H](O)[C@@H](O)[C@@H]2[C@H]3C(=O)N(c4ccc(F)cc4F)C(=O)[C@@H]3CC[C@H]12)OCc1ccccc1	none (no result: MCF10A rerep, SW480 rereplic, IL-1B inflam inh)
O=C1N[C@@H]2[C@H](CCCCC(=O)Oc3ccc([N+](=O)[O-])cc3)SC[C@H]2N1	none (no result: MCF10A rerep, SW480 rereplic, IL-1B inflam inh)
CCCCn1cnc2c(SCc3ccccc3)nc(N)nc21	IL-1B inflam inh -50.4 (no result: RORg inh, Gal4-VP16 FLuc)
COCCCNC(=O)c1c(N)n(-c2cccc(S(N)(=O)=O)c2)c2nc3ccccc3nc12	MCF10A rerep 18µM, SW480 rereplic 21µM, IL-1B inflam inh -53
COc1ccccc1-c1nnc(SC(C(=O)c2c[nH]c3ccccc23)c2ccccc2)n1C (configuration not stated)	MCF10A rerep inconclusive, RORg inh inconclusive, IL-1B inflam inh -51.2
c1cn(-c2ccnc(-c3ccc4c(c3)OCO4)n2)cn1	none (no result: MCF10A rerep, SW480 rereplic, IL-1B inflam inh)
COc1ccc(-n2c(SCC(=O)NCCCN3CCCC3=O)nnc2C(C)N2CCCCC2)cc1 (configuration not stated)	MCF10A rerep 1.3µM, IL-1B inflam inh inconclusive
CC(=O)[C@H]1CC[C@H]2[C@@H]3CC=C4C[C@@H](O)CC[C@]4(C)[C@H]3CC[C@]12C	none (no result: RORg inh, Gal4-VP16 FLuc)
Cc1ccc(C(=O)Nc2cccc([N+](=O)[O-])c2)cc1S(=O)(=O)Nc1ccc(NC(=O)c2ccccc2)cc1	RORg inh inconclusive
Cc1ccc(CNC(=O)c2cc3c(=O)n4ccccc4nc3n(CC3CCCO3)c2=N)cc1 (configuration not stated)	MCF10A rerep 2.06µM, SW480 rereplic inconclusive
COc1ccc(S(=O)(=O)NCC(=O)N(CC(=O)NCc2ccco2)C2CCCC2)cc1	none
Cc1cccc(N2CCN(C(=O)c3cccc(N4CCCC4=O)c3)C(C)C2)c1 (configuration not stated)	MCF10A rerep 1.46µM, SW480 rereplic inconclusive
CC(C)=CCC/C(C)=C/CC/C(C)=C/COc1ccc2ccc(=O)oc2c1	none (no result: RORg inh, Gal4-VP16 FLuc)
O=C(Nc1ccc(-n2cccn2)cc1)C1CCCCN1Cc1cccc2cccnc12 (configuration not stated)	MCF10A rerep inconclusive, SW480 rereplic inconclusive, IL-1B inflam inh -50.3
COc1cccc(-c2ccc3ncnc(NCc4cccs4)c3c2)c1	MCF10A rerep inconclusive, SW480 rereplic inconclusive (no result: IL-1B inflam inh)
Cc1cccc(Nc2nc(-c3ccc4c(c3)OCCO4)cs2)c1	MCF10A rerep 14.1µM, SW480 rereplic 7.31µM
Cc1cccc(CSc2ncnc3ccccc23)c1	none
O=C1c2ccccc2CN2C(=O)c3ccccc3CN12	none
CC1CC(C)(C)NC(=S)N1CCC(=O)N1CCN(c2ccccc2)CC1 (configuration not stated)	RORg inh 7.9µM, Gal4-VP16 FLuc inconclusive
COc1cc(Cn2c3ccc(NC(=S)NCc4ccc(C)cc4)cc3c(=O)n2C)ccc1F	none (no result: MCF10A rerep, RORg inh, SW480 rereplic, Gal4-VP16 FLuc)
